Compound activity (PubChem BioAssay)
Most compounds without a hit are left out; they make up all but 5.5% or so of the library.
CtBP-E1A blk = inhibitors of CtBP/E1A interaction; AlphaScreen GST-E1A/His-CtBP binding, 1536-well; stronger effect = lower value; activity change, % (no concentration beside the values); 0.49% of 340,000 active; AID 651724; in the data active = activity change below about -65%; inconclusive = mostly about -30% to -63%; note: % is set by controls: 0 for no effect and ±100 for the full control effect
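GST-E1A and His-tagged CtBP (125 nM each as 5X stock) were preincubated with pin-transferred compound for 2 h at 37 °C in the dark, then glutathione donor and nickel acceptor beads were added for 1 h before AlphaScreen reading.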
Gal4-VP16 FLuc = inhibits Gal4-VP16 luciferase reporter, ROR gamma counter-screen; Drosophila S2 Gal4-VP16 UAS-luciferase, luminescence, 20 h; Potency, µM (doses to about 53.6 µM), for the others: at the highest dose activity, negative = inhibition, actives largely listed as inhibitors; 3.5% of 310,000 active; AID 2546;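 note: Gal4-VP16 expression switched on by copper sulfate through the metallothionein promoter; potency is the fitted concentration of half-maximal effect; % is set by controls: 0 for no effect and ±100 for the full control effect; nearly all actives have a fitted effect of over 50% in size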
Six1-Eya2 blk = blocks human Six1 binding to Eya2. Q15475+O00167. AlphaScreen GST-Six1/His-Eya2 binding, biochemical; stronger effect = lower value. activity change, % (concentration not given with the values). 0.56% of 360,000 active. AID 651725; in the data active = activity change below about -65%; inconclusive = mostly about -30% to -63%; note: % is set by controls: 0 for no effect and ±100 for the full control effect
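GST-Six1 + His-Eya2 (5X stock: 250/500 nM); Tris pH 8.0, 300 mM NaCl, 0.05% BSA, 0.02% Tween 20; GSH donor/Ni acceptor beads; 1 h 37 °C dark; AlphaScreen readout.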
MBNL1-CUG inh = MBNL1-poly(CUG) RNA binding inhibition. TR-FRET MBNL1-His/biotin-(CUG)12 binding, 665/545 ratio. Potency, µM (series often up to 57.5 µM), for inactives: at the top dose activity change, negative = inhibition, most hits filed as inhibitors. 0.036% of 280,000 active; active = well fitted inhibition curve with a large enough effect in the signal ratio, with a control signal flat, not every such curve was filed as active; inconclusive = small, poorly fitted or top-dose-only effect, or effect the other way, or a change in a side signal; inactive = no such curve, though single readings can be large or run the other way; the % refers to the signal ratio; note: potency is the fitted concentration of half-maximal effect; % is set by controls: 0 for no effect and ±100 for the full control effect
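TR-FRET between His-tagged MBNL1 and biotin-(CUG)12 RNA, detected with Tb anti-His antibody (0.055 ng/ul) and streptavidin-XL665 (5 nM), 60 min at room temperature. Compounds titrated 92 nM to 58 uM; 665/545 nm ratio normalized to buffer and complex controls.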
RORg inh = inhibitors of mouse ROR gamma transcriptional activity; 5.4% of 310,000 active; P51450; Potency, µM (doses to about 53.6 µM), for inactives: top-dose activity change, negative = inhibition, usual class: inhibitors; Drosophila S2 Gal4-RORgamma UAS-luciferase reporter, 20 h; AID 2551; note: potency is the fitted concentration of half-maximal effect; % is set by controls: 0 for no effect and ±100 for the full control effect; nearly all actives have a fitted effect of over 60% in size
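Compounds are pin-transferred onto Drosophila Schneider cells expressing a copper-inducible Gal4–ROR gamma transactivation domain fusion. After 1 hr, copper sulfate is added to 700 uM final; luciferase is read 20 hr later.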
CBFb RUNX1 block = inhibitors of human CBF-beta and RUNX1 interaction. AID 1477. 230,000 tested, under 10 active. Potency, µM (doses to about 59.8 µM), inactives show at the top dose activity, negative = inhibition, most hits filed as inhibitors. AlphaScreen CBFb-His/RUNX1-biotin binding, biochemical. Q01196+Q13951; note: % of control where 0% means no effect
Target sequence (Q01196 whole entry, looked up): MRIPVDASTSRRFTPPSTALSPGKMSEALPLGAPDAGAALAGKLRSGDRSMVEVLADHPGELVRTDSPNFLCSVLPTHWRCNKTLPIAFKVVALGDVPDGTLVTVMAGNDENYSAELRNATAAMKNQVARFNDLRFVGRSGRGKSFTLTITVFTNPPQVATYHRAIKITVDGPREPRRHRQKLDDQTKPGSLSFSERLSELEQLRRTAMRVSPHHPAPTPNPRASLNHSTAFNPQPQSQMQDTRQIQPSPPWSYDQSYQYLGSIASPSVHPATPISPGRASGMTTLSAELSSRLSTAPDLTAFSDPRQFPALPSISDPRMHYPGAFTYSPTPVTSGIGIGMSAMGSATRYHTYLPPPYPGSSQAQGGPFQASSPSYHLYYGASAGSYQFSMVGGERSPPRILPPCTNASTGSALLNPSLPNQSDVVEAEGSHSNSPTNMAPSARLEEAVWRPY
Target sequence (Q13951 whole entry, looked up): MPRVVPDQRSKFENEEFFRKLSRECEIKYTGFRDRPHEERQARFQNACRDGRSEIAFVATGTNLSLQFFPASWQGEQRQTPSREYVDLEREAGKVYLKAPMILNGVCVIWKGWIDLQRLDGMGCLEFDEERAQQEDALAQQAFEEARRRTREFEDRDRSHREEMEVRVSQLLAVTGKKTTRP
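Read-out: AlphaScreen. Format: His-CBF-beta with biotinylated RUNX1 (30 nM each) preincubated 20 min, compound 15 min, Ni-chelate plus streptavidin beads 90 min; room temperature throughout.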
An asterisk follows results filed as active; ? = inconclusive; . = not tested or not shown; [ ] = another dose, or the depositor's remark. Unless noted, calls come from the whole dose curve; as a rule, active = well fitted curve in the direction sought with a large enough effect; inconclusive = small, poorly fitted or top-dose-only effect, or another doubt; inactive = no such curve, though single readings can be large; an effect the other way counts as inactive or inconclusive.

SMILES | CtBP-E1A blk | Gal4-VP16 FLuc | Six1-Eya2 blk | MBNL1-CUG inh | RORg inh | CBFb RUNX1 block
COc1cccc(/C=N/n2c(C3CCCCC3)n[nH]c2=S)c1O | 2 | 13µM* | -2 | -2% | 10µM* | .
CCNc1nc(NCC)nc(-n2nc(C)cc2C)n1 | 11 | 2.2µM* | -3 | -7% | 0.71µM* | -5%
Cc1ccc2[nH]c3nc(N/N=C/c4cccc(O)c4)nnc3c2c1 | -5 | -4% | 0 | 10% | 13% | .
CCCn1c(C)cc(C(=O)COC(=O)c2ccc[nH]c2=O)c1C | 1 | 6.3µM* | 4 | -21% | 4µM* | -4%
C/C(=N\NC(=O)CCC(=O)NCc1ccccc1)c1ccc([N+](=O)[O-])cc1 | 1 | . | 0 | . | . | .
Cc1ccc(NCc2ccc(O)c3ncccc23)cc1C | -80* | ? | -69* | 9% | 24% | -3%
COc1ccccc1N(CC(=O)N/N=C/c1ccccc1C(=O)O)S(C)(=O)=O | -10 | -1% | 0 | . | 0% | 7%
CCOc1ccc(-c2c(C(=O)N/N=C/c3cccc(Br)c3)nnn2-c2nonc2N)cc1 | . | -20% | 7 | -4% | -29% | .
COCCCn1cc(CN2CC(N3CCN(Cc4ccccc4F)CC3)CS2(=O)=O)nn1 (configuration not stated) | 8 | . | -1 | . | . | .
CCn1c(=O)c(C(=O)NCc2ccc(Cl)cc2)c(O)c2ccccc21 | 10 | 6% | 4 | -5% | ? | .
Cc1ccc(C)c(CNS(=O)(=O)c2c(C(=O)N3CCCC3)c(C)n(C)c2C)c1 | -9 | -3% | 1 | -1% | -1% | .
O=C(Nc1nncs1)C12CC3CC(CC(C3)C1)C2 | 6 | 2% | 2 | -12% | -20% | .
Cc1ncccc1C(=O)N1CCCC(c2cc(C(=O)Nc3ccc(C(C)(C)C)cc3)no2)C1 (configuration not stated) | 0 | . | 7 | . | . | .
O=c1oc2ccccc2cc1-c1nc(-c2ccccc2)no1 | 0 | 8.9µM* | 24 | ? | 11µM* | -2%
COC(=O)CN1C(c2ccccc2)=Nc2ccc(Cl)cc2C1c1ccccc1 (configuration not stated) | -15 | -12% | -8 | 7% | 13µM* | -5%
CC(=O)Nc1nonc1NC(=O)CSc1nc2ccccc2o1 | ? | 4µM* | -28 | -11% | 0.79µM* | 1%
CCOCN(C(=O)Cn1cnc2ccccc21)c1c(C)cccc1CC | -19 | 2% | -12 | -13% | -27% | -5%
CC(=O)Nc1ccc(NS(=O)(=O)c2ccccc2)cc1 | 1 | -1% | 11 | -7% | -1% | 0%
CCc1c(O)c(/C(C)=N\O)c(=O)n(-c2ccccc2)c1-c1ccccc1 | -4 | 35µM* | 3 | 2% | ? | -5%
CCCCCC1(C)NC(=S)N(c2ccccc2)N1 (configuration not stated) | -13 | ? | 5 | -7% | ? | 0%
O=C(NC(=S)Nc1nc(-c2ccccc2)cs1)c1cccs1 | -16 | -9% | -1 | . | -1% | -8%
Cc1cc(NC(=O)c2ccc(Cn3nc(C)c(Br)c3C)o2)no1 | -29 | 2% | -70* | 0% | 0% | 6%
C(=N\Nc1nc2ccccc2[nH]1)/c1cccc2cccnc12 | . | 2.2µM* | -84* | . | 0.35µM* | ?
N#CC1=C(Nc2ccccc2Cl)SC(c2ccccc2O)NC1=O (configuration not stated) | . | ? | 1 | 0% | 13µM* | 9%
COc1ccc(S(=O)(=O)N2CCOCC2)cc1NC(=O)c1ccc(SC)cc1OC | 0 | . | -3 | . | . | .
SMILES | CtBP-E1A blk | Gal4-VP16 FLuc | Six1-Eya2 blk | MBNL1-CUG inh | RORg inh | CBFb RUNX1 block
O=C(O)C1Nc2c(C(=O)N3CCOCC3)cccc2C2C=CCC12 (configuration not stated) | -29 | -23% | -74* | ? | -32% | -18%
Cn1cc(C(N)=O)c2ccccc21 | -5 | -1% | 6 | -5% | -13% | ?
O=C(CSc1cccc2cccnc12)Nc1cccc(S(=O)(=O)N2CCOCC2)c1 | 2 | -10% | 0 | 14% | 39% | -3%
O=c1[nH]c2ccc(Cl)cc2c(-c2ccccc2)c1SC(=S)N1CCOCC1 | -7 | 4.5µM* | -14 | 27% | 1µM* | ?
COCCNC(=O)C1(C)CCCN(Cc2ccc(-c3ccccc3)o2)C1 (configuration not stated) | 2 | . | 5 | . | . | .
CN(C)C(=O)C1C2NC(=S)N(c3ccc(Cl)cc3)C1(C)Oc1ccc(Cl)cc12 (configuration not stated) | -10 | ? | -15 | -8% | 10µM* | -20%
